This note sets out measurements from PubChem BioAssay.

Active and inactive are the calls of the source.

A short description of test [1]: compounds binding Alexa647 anti-His antibody – biochemical, small-molecule microarray, 635 nm fluorescence, artefact control for SMM control protein annotation, primary screen (AID 1128).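 Also: score merges feature fluorescence with signal-to-noise for each printed compound spot.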 Conditions: higher = more signal.
The subject of test [2] is Human papillomavirus type 1a E7 protein (residues 1-88). In words: HPV1a E7 small-molecule binders, primary screen, biochemical, small-molecule microarray, residues 1-88, 635 nm (AID 1129). Conditions: small-molecule microarray binding, fluorescence 635 nm; higher = more signal.
The target in test [3] is Focal adhesion kinase 1 (Homo sapiens) (UniProt Q05397). In words: PTK2 protein binding on printed compound slides – biochemical, small-molecule microarray, 635/667 nm fluorescence, BSA, DTT, primary screen (AID 1130).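 Also: composite of spot emission at 667 nm and signal to noise over triplicate slides.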 Conditions: 635 nm fluorescence, higher = more signal.
Chain of Focal adhesion kinase 1 (Homo sapiens) (Q05397 whole entry, looked up): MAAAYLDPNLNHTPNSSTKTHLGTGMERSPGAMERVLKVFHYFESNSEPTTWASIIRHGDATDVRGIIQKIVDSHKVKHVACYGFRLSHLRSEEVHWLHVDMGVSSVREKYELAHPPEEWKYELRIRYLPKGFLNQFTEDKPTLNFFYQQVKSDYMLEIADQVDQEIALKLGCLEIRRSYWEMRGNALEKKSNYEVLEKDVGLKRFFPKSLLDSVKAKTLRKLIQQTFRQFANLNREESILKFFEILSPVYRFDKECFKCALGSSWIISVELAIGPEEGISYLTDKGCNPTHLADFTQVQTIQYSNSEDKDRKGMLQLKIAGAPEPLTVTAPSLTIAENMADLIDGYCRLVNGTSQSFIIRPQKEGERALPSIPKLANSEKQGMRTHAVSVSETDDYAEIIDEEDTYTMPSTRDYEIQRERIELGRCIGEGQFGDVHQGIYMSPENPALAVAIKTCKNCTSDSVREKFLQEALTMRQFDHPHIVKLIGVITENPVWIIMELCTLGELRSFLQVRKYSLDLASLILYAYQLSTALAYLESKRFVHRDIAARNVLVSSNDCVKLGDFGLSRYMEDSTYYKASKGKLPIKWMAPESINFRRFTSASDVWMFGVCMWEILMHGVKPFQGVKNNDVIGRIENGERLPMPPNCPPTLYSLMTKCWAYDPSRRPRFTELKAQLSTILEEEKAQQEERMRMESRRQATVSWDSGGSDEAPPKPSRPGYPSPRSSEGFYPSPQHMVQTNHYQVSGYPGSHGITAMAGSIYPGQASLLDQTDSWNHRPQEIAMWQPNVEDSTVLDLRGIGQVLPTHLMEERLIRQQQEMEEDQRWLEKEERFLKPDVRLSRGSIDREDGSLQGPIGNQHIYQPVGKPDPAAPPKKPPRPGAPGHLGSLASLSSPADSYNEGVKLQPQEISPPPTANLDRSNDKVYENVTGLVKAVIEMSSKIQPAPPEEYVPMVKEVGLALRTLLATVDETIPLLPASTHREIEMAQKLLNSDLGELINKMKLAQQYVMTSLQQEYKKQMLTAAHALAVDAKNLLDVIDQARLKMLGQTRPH
The subject of test [4] is Fibrinogen (Alexa647-labelled). In words: Alexa647-fibrinogen binding to printed small molecules – biochemical, small-molecule microarray, 635/667 nm fluorescence, artefact control for SMM control-protein annotation, profiling panel (AID 1131).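 Also: z-score merges 667 nm fluorescence with per-spot signal-to-noise over triplicate slides.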 Conditions: fibrinogen-A647 binding fluorescence, higher = more signal.
Test [5] deals with Follistatin (Homo sapiens) (UniProt P19883). Put plainly: FST protein binding to printed compounds – biochemical, small-molecule microarray, 635/667 nm fluorescence, primary screen (AID 1132). Conditions: 635 nm fluorescence, higher = more signal.
Chain of Follistatin (Homo sapiens) (P19883 whole entry, looked up): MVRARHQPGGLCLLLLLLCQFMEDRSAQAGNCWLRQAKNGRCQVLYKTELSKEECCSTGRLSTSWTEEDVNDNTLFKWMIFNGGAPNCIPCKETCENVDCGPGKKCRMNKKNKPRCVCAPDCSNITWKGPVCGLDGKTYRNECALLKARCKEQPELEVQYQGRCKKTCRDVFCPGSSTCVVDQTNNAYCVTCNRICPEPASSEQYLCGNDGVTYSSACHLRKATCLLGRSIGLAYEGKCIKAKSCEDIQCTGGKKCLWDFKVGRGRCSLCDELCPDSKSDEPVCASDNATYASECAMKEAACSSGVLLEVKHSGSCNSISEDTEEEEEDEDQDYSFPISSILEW
For test [6], the target named is Fibroblast growth factor 2 (Homo sapiens) (UniProt P09038). Put plainly: basic fibroblast growth factor binding to printed compounds – biochemical, small-molecule microarray, 635/667 nm fluorescence, primary screen (AID 1133). Conditions: FGF2, fluorescence 635/667, higher = more signal.
Chain of Fibroblast growth factor 2 (Homo sapiens) (P09038 whole entry, looked up): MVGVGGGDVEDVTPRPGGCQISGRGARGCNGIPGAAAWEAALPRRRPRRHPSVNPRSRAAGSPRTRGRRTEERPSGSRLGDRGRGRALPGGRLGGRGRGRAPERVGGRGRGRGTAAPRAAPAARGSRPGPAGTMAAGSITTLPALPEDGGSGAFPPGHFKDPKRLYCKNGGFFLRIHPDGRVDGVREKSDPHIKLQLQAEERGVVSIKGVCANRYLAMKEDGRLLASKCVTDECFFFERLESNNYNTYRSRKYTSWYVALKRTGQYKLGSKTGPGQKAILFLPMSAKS
The nature of test [7]: JC-1 mitochondrial potential readout, lung cancer cells – cell-based, A549, JC-1 fluorescence, basal, 24 h, 100 nL, profiling panel (AID 1138).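 Also: A549 lung adenocarcinoma cells under basal conditions with no added stimulus; test concentration not given here.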 Conditions: higher = more signal.
The subject of another test is Lefty1. In words: Lefty1 protein binding to printed compounds – biochemical, small-molecule microarray, 635/667 nm fluorescence, primary screen (AID 1139). Conditions: fluorescence 635/667, higher = more signal.
Test [8] has as its system wheat germ agglutinin (Triticum aestivum), Alexa647-labelled. Put plainly: Alexa647-WGA lectin binding to printed small molecules – biochemical, small-molecule microarray, 635/667 nm fluorescence, artefact control for SMM control-protein annotation, profiling panel (AID 1140).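 Also: score merges 667 nm feature emission with signal to noise over triplicate slides.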 Conditions: WGA-A647 binding, 635 nm fluorescence, higher = more signal.
Test [9] concerns the target Luciferin 4-monooxygenase (Photinus pyralis) (UniProt P08659). Put plainly: inhibition of purified Photinus pyralis luciferase – biochemical, luminescence, purified enzyme, 2006 set, primary screen (AID 1141).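 Also: cell-free assay with purified firefly luciferase at 100 ng per well in PBS; test concentration not given here.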 Conditions: purified firefly luciferase, SteadyGlo luminescence, 30 min; higher = more signal, called active from +8 up or from −8 down.

Chain of Luciferin 4-monooxygenase (Photinus pyralis) (P08659 whole entry, looked up): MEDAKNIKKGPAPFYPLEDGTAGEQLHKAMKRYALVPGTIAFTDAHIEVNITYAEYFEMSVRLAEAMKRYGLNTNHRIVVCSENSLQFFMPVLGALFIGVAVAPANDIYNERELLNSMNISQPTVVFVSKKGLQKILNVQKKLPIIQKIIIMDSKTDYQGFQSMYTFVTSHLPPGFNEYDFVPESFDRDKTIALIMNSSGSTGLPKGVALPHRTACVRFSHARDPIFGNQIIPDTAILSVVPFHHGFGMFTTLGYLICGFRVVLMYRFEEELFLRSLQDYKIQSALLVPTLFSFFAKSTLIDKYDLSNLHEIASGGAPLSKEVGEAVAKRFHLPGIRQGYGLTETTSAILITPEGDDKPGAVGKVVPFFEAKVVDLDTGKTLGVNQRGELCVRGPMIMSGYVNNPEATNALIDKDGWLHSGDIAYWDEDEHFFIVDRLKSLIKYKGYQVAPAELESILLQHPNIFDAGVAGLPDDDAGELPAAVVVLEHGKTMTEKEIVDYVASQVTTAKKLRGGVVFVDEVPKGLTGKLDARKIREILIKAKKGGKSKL

Regarding `CC(C)N1CC=CC23O[C@@H]4C=CCOC(=O)[C@@H]4[C@H]2C(=O)N(CCCCCCO)[C@@H]3C1=O` (stereo not given in full), the composite z-score was -0.249 in [1]; -0.407 in test [2]; -0.181 in [3]; -1.66 in [4]; -0.663 in [5]; -1.19 in test [6]. For the same compound, the composite z-score in the test with Lefty1 was -0.0359; in [8], 0.666. Besides, the z-score in test [7] is -0.525; in test [9], 0.287 (inactive).
Turning to `COc1ccc(CCNC(=O)[C@@H]2c3ccccc3C(=O)N(Cc3ccccc3C(F)(F)F)[C@H]2c2ccc(CO)cc2)cc1`, the composite z-score in test [1] was 0.263; in test [2], 0.656; in test [3] it was 0.495; in test [4], -0.731; in test [5] it was 0.566; in test [6], -0.388. Besides, the results for the composite z-score (in the test with Lefty1; in [8]) were -0.526 and 0.665, respectively. Further, the values for the z-score in test [7] and in test [9] were 1.07 and 0.912 (inactive), respectively.
As to `Cc1cc(C)c(C(O)C2C=CC3C(=O)N(c4ccccc4)C(=O)C3N2Nc2ccc([N+](=O)[O-])cc2)c(C)c1` (stereo not given), the composite z-score in [1] stood at 0.945; in test [2] it was 1.22; in test [3], 0.434; in test [4] it was 1.02; in test [5] it was 1.08; in test [6] it was 0.504. Moreover, the composite z-score with Lefty1 was 0.648; in test [8] it was 0.71. Also, the z-score was -0.712 in [7] and 1.12 (inactive) in test [9].
Turning to `CCCCC(=C=CC[C@H](O)c1cccc(OCCO)c1)C[C@H](O)COCc1ccccc1`, the composite z-score in test [1] is -0.178; in test [2], 0.101; in test [3], 0.105; in test [4], -0.606; in test [5] it was 0.0306; in test [6] it was -0.473. Also, the composite z-score turned out to be 0.743 in the test with Lefty1 and 0.435 in [8]. Besides, the z-score is 0.396 in test [7] and -0.352 (inactive) in test [9].
As for `[N-]=[N+]=NCc1ccccc1C[C@@]1(C(=O)NCCN2CCOCC2)N=C(c2ccc(OCCCO)cc2)O[C@@H]1c1ccccc1CN=[N+]=[N-]`, the composite z-score in test [1] turned out to be 2.12; in test [2], 1.21; in test [3] it was 0.366; in test [4], 0.973; in [5] it was 1.45; in [6], 0.672. In addition, the composite z-score was found to be 0.785 in the test with Lefty1 and 0.59 in test [8]. The z-score in test [7] was 1.08; in test [9], -1.36 (inactive).
On to `COC(=O)[C@H]1N=C(c2ccc(OCCCO)cc2)O[C@H]1c1ccccc1CN=[N+]=[N-]`, for which the composite z-score in test [1] is 0.96; in test [2], -0.189; in test [3] it was 0.605; in test [4], 0.825; in test [5] it was 0.107; in test [6], -0.372. The composite z-score was -0.139 in the test on Lefty1 and 0.434 in test [8]. The results for the z-score in [7] and in [9] were 0.758 and -8.1 (active), respectively.
For `C=CCOC(=O)[C@@H]1[C@H]2C(=O)O[C@H](c3ccccc3)[C@H](c3ccccc3)N2[C@H](c2ccc(OCCOC(=O)[C@@H]3C[C@@H]4C(=O)N5CCC[C@H]5C(=O)N4[C@@H]3c3cccc(OCCO)c3)cc2)[C@@]12C(=O)Nc1ccc(I)cc12`, the composite z-score in [1] amounted to 1.16; in test [2] it was 1.07; in test [3], 0.468; in test [4] it was 0.4; in [5], 1.43; in test [6] it was 1.92. Moreover, the composite z-score stood at 1.42 with Lefty1 and 0.504 in test [8]. For the same compound, the z-score in test [7] was -1.17; in test [9], 1.13 (inactive).
Consider `C=CCNC(=O)[C@@H]1[C@H]2C(=O)O[C@H](c3ccccc3)[C@H](c3ccccc3)N2[C@H](c2ccc(O)cc2)[C@@]12C(=O)Nc1ccc(C#CCCO)cc12`, for which the composite z-score in test [1] was 0.111; in [2], -0.756; in test [3], 1.33; in [4], -1.22; in test [5], -0.773; in [6], -0.53. The composite z-score in the test with Lefty1 was -0.836; in [8] it was 1.24. Further, the z-score in [7] was -0.0797; in test [9] it was 1.05 (inactive).
For the compound `COC(=O)[C@@]1(Cc2ccc(F)cc2)[C@H]2c3cc(C(=O)N(C)C)n(CCSCCO)c3C[C@H]2CN1C(=O)c1ccccc1`, the composite z-score in [1] was 2.06; in test [2] it was 0.674; in [3] it was 0.879; in [4], 0.241; in test [5] it was 0.297; in test [6], -0.254. In addition, the figures for the composite z-score (in the test with Lefty1; in [8]) were -0.601 and 0.45, respectively. Besides, the results for the z-score in test [7] and in test [9] were 0.554 and 0.0635 (inactive), respectively.
Turning to `O=C(N1CCOCC1)[C@@]1(CCS(=O)(=O)c2ccccc2)COC(c2ccc(OCCCO)cc2)=N1`, the composite z-score was 0.436 in test [1]; 1.18 in [2]; 0.307 in test [3]; -0.71 in test [4]; -0.176 in test [5]; 0.974 in [6]. Further, the composite z-score was -1.32 with Lefty1 and -0.204 in test [8]. Besides, the z-score was -0.336 in test [7] and 0.735 (inactive) in test [9].
In the case of `CCCNC(=O)[C@@H]1c2ccccc2C(=O)N(CC23CC4CC(CC(C4)C2)C3)[C@H]1c1ccc(CO)cc1`, the composite z-score stood at 0.618 in test [1]; 1.23 in test [2]; 0.734 in [3]; 0.957 in [4]; 1.34 in test [5]; 0.871 in test [6]. The results for the composite z-score (in the test with Lefty1; in [8]) were 0.798 and 0.562, respectively. Also, the z-score in test [7] is -1.17; in [9] it was 0.411 (inactive).
Consider `CCCC=C(CCC)[C@@H](NC(=O)Cc1ccccc1)c1ccc(C(=O)OC)cc1`, for which the composite z-score in [1] stood at 1.2; in test [2] it was 0.821; in test [3], 0.563; in test [4], 0.714; in [5], 0.28; in [6], 0.0515. Moreover, the composite z-score in the test with Lefty1 is -0.365; in test [8] it was 1.03. Also, the z-score in test [7] was -0.298; in test [9], 1.54 (inactive).
For the compound `C=CCOC(=O)[C@@H]1[C@H]2C(=O)O[C@H](c3ccccc3)[C@H](c3ccccc3)N2[C@H](c2ccc(OCCOC(=O)[C@@H]3C[C@@H]4C(=O)N[C@@H](CCCCNC(C)=O)C(=O)N4[C@@H]3c3ccc(O)cc3)cc2)[C@@]12C(=O)Nc1ccc(I)cc12`, the composite z-score is 1.73 in [1]; 1.21 in test [2]; 0.478 in test [3]; 0.207 in [4]; 1.41 in test [5]; 1.62 in [6]. For the same compound, the composite z-score with Lefty1 came to 1.37; in test [8], 0.412. For the same compound, the values for the z-score in test [7] and in test [9] were -1.37 and -0.576 (inactive), respectively.
On to `Cc1cc(C)c(C(O)C2C=CC3C(=O)N(c4ccccc4)C(=O)C3N2Nc2ccccc2)c(C)c1` (stereo not given), for which the composite z-score in test [1] amounted to 2.11; in test [2], 1.22; in test [3] it was 0.638; in [4], 1.03; in test [5] it was 0.784; in [6] it was 0.0968. For the same compound, the composite z-score in the test on Lefty1 turned out to be 0.366; in [8] it was 1.43. Besides, the figures for the z-score in test [7] and in test [9] were 0.384 and -0.584 (inactive), respectively.
In the case of `CC(C)c1ccc(NN2C(C(O)c3ccccn3)C=CC3C(=O)N(c4ccccc4)C(=O)C32)cc1` (stereo not given), the composite z-score amounted to 0.75 in test [1]; 1.28 in test [2]; 0.405 in [3]; 0.947 in [4]; 1.28 in test [5]; 1.48 in [6]. Also, the results for the composite z-score (in the test on Lefty1; in test [8]) were 1.18 and 0.976, respectively. The z-score in test [7] was 1.14; in test [9], -1.5 (inactive).
For `COc1cc2c(cc1OC)CN(C(=O)[C@@H]1[C@H]3C(=O)O[C@H](c4ccccc4)[C@H](c4ccccc4)N3[C@H](c3ccc(O)cc3)[C@@]13C(=O)Nc1ccc(C#CCNC(N)=O)cc13)CC2`, the composite z-score was 0.474 in test [1]; 0.69 in test [2]; 0.484 in test [3]; 0.43 in test [4]; 1.29 in [5]; 0.302 in test [6]. For the same compound, the results for the composite z-score (in the test on Lefty1; in test [8]) were 0.837 and 0.607, respectively. For the same compound, the z-score in test [7] is -0.876; in test [9], 0.696 (inactive).
